# A selection: hits, their analogues and other compounds. The true share with any hit is near 2.7%.
# ANO1 block: mouse TMEM16A channel inhibition, primary screen; Q8BHY3; HEK293 TMEM16A/YFP iodide influx fluorescence, ionomycin; normalized B-score (activity score, 25-100; higher = stronger inhibition) at 10 µM; 1.2% of 310,000 active;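 active means ratio plate-corrected score three or more library SD toward inhibition, starting fluorescence score within five deviations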;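 further: score derived from kinetic fluorescence span divided by baseline fluorescence per well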
# CHT allo act: allosteric activators of human choline transporter CHT; Q9GZV3; CHT-expressing cells, membrane potential dye, choline EC20; hits give high values; LV-AA mutant CHT in HEK293 cells; B-score at 10 µM; 0.49% of 310,000 active;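 active means initial fluorescence not abnormally high and integrated response B-score, plate-corrected, over 3 SD above library mean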
# Target sequence (Q9GZV3 whole entry, looked up): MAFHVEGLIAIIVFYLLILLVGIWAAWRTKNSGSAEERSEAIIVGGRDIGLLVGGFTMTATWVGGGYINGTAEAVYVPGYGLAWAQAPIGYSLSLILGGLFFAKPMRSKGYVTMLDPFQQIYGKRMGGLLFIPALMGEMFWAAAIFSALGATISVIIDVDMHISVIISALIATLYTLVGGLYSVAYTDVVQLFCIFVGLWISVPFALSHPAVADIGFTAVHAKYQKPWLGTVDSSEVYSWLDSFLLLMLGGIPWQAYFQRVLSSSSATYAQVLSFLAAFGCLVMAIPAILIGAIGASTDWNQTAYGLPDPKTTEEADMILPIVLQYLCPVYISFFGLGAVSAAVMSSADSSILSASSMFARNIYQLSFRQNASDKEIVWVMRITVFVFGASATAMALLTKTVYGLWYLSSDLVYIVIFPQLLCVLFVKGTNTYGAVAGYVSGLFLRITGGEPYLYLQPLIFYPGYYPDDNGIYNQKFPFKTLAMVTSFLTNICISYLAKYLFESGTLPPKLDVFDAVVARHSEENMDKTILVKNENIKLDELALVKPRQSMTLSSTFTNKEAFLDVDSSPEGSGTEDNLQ
# CHT inh: inhibits the human high affinity choline transporter; Q9GZV3; CHT-expressing cells, membrane potential dye, choline response; hits give low values; B-score at 10 µM; 0.86% of 310,000 active; AID 488975;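 active means B-score over 3 SD under the library average, and starting fluorescence ratio not unusually high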;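 further: choline stimulus applied at its EC90 after an EC20 pre-addition; B-score computed on integrated fluorescence ratio after choline addition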
# IDE act: activators of human insulin-degrading enzyme in cells; P14735; HEK cells, FAbeta-B cleavage, fluorescence polarization; 0% vehicle, 100% cell-free pure enzyme wells; activation, % at 5.96 µM; 0.073% of 340,000 active; AID 493087;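 active means activation above the mean of all tested compounds plus 3 SD, set per screening campaign, cut at about 17% in these data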
# TMEM16A act: activators or potentiators of mouse TMEM16A chloride channel | AID 623877 | B-score at 10 µM | 0.3% of 340,000 active | Q8BHY3 | HEK293 TMEM16A/YFP-H148Q/I152L, iodide quench fluorescence; hits give low values;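 active means fluorescence-ratio B-score plate-corrected deviation score at least 3 library SD below zero, with starting fluorescence score within 5 deviations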;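 further: channel opened by trigger with iodide after compound preincubation; score built on the fluorescence ratio of max minus min over baseline; more negative score means more quench and so TMEM16A activation or potentiation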
# IDE inh: cellular human IDE inhibition; P14735; HEK cells, FAbetaB cleavage, fluorescence polarization; inhibition, % at 5.59 µM; 0.41% of 320,000 active;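 active means percent inhibition above the average of all tested compounds plus 3 SD, set per screening campaign, cut at about 16% in these data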;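 further: IDE supplied by intact live HEK cells; FP after avidin binding of uncleaved biotin substrate so inhibition keeps polarization high; 0% = DMSO wells and 100% = 60 µM reference IDE inhibitor Ii1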
# CHT activ conf: human CHT activation, confirmatory screen | shares compounds with CHT allo act | activation, % at 10 µM | 91% of 2,500 active | CHT-expressing cells, membrane potential dye fluorescence (FDSS); % of choline EC20–EC90 response window; HEK293 expressing CHT LV-AA mutant; choline added at its EC20;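 active means primary screen active, with duplicate mean activation above negative control mean plus 3 SD, cut at about 11% in these data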
# HEK293 MP dye: activity in parental HEK293 cells lacking CHT; shares compounds with CHT allo act; membrane potential dye fluorescence (FDSS); measured after EC20 choline addition; ratio readout change at 10 µM, hits read low; 62% of 2,500 active; AID 623908;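 active means duplicate-averaged ratio beyond 3 SD from buffer wells, up or down, though filed actives are nearly all decreases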
# Starred values were filed as active, the others as inactive; i = inactive; x = not tested or not shown.
SMILES,ANO1 block,CHT allo act,CHT inh,IDE act,TMEM16A act,IDE inh,CHT activ conf,HEK293 MP dye
Cc1cccn2c(=O)c3cc(C(=O)NCc4ccco4)c(=N)n(CCc4ccccc4)c3nc12,i,i,i,-4,i,9,22*,-31*
Cc1ccccc1CS(=O)(=O)CCC(=O)NCc1ccc(F)cc1Cl,i,i,i,6,i,0,x,x
CN(Cc1ccccc1Cl)C(=O)CCNC(=O)c1ccco1,x,x,x,5,i,x,x,x
CN(CCO)C(=O)C(c1ccccc1)c1ccccc1,i,i,i,3,i,0,x,x
CCOc1ccc(N/N=C(/C#N)C(N)=O)cc1,i,i,i,-2,i,4,x,x
Cc1csc(NC(=O)CN2C(=O)c3ccccc3S2(=O)=O)n1,i,i,i,9,i,-1,x,x
CCn1c(COc2c(C)cccc2C)nnc1SCC(=O)N1CCN(c2ccccc2)CC1,i,i,i,-1,i,2,x,x
O=C(NC1CC2CCC(C1)N2Cc1ccco1)c1ccccc1 (centres undefined),i,7.7*,i,0,i,-4,2,i
Cc1ccc(C(=O)C(C)OC(=O)Cn2c(C)csc2=O)cc1 (centres undefined),i,i,i,6,i,-6,x,x
COc1nc(Nc2ccc(O)cc2)nc(OC(C(F)(F)F)C(F)(F)F)n1,i,i,i,6,i,-1,x,x
C=CC[n+]1c(-c2ccccc2)csc1NC(C)(C)C,i,i,i,1,i,-6,x,x
COc1ccc(C(=O)Nc2ccncc2)cc1OC,i,8.2*,i,5,i,-4,39*,-50*
Cc1ccc(C(=O)N[C@H](C(=O)NC2CCCCCCC2)C(C)C)cc1,x,x,x,7,i,-4,x,x
COc1ccc(Nc2nc(-c3cccs3)nc3ccccc23)c(OC)c1,i,8*,i,1,i,5,9.8*,i
Cc1ccc(CNC(=O)CS(=O)Cc2nc(-c3ccccc3Cl)oc2C)cc1 (centres undefined),i,i,i,-4,i,3,x,x
N#CC(c1ccccc1)c1ccc(C(=O)c2ccc(F)cc2)cc1 (centres undefined),i,i,i,5,i,3,x,x
Cc1cc(N2CCOCC2)nc2cc(O)ccc12,i,9.2*,i,0,i,1,74*,-45*
OC(COc1ccc2ccccc2c1)Cn1ccnc1 (centres undefined),i,i,i,4,i,-7,x,x
Clc1ccc(-c2c[n+](Cc3ccc(Cl)cc3Cl)c3n2CCCCC3)cc1,i,28*,i,4,i,3,67*,i
Cc1cc(N2CCCN(C)CC2)nc2cc(Cl)ccc12,i,i,i,7,i,5,35*,-50*
Cc1cc(C)n2c(Nc3ccc4c(c3)OCCO4)c(-c3ccccc3)nc2n1,i,11*,i,-3,i,-2,14*,-34*
Cc1c(C(=O)N/N=C/c2cccnc2)sc(=S)n1C,i,i,i,-2,i,2,41*,-41*
CN1OC[C@@H]2CN(C(=O)CCc3ccccc3)[C@H](c3cccc(-c4ccc(C#N)cc4)c3)C[C@@H]21,x,x,x,2,x,x,x,x
O=C(COC(=O)c1cc[n+]([O-])cc1)Nc1ccc([N+](=O)[O-])cc1Cl,i,12*,i,-2,i,2,62*,-79*
COc1ccccc1C(c1nnnn1Cc1ccco1)N1CCN(c2cccc(C)c2C)CC1 (centres undefined),i,i,i,-11,i,3,x,x
SMILES,ANO1 block,CHT allo act,CHT inh,IDE act,TMEM16A act,IDE inh,CHT activ conf,HEK293 MP dye
COc1ccc(C2=NC(C)(C)Cc3cc(OC)c(OC)cc32)cc1OC,i,i,i,-2,i,-2,72*,-83*
O=C(CNC(=O)c1ccccc1)N/N=C/c1ccc([N+](=O)[O-])o1,i,i,i,1,i,1,x,x
Cc1cccc(Oc2nc(CN3CCOCC3)nc3sc4c(c23)CCCC4)c1,i,i,i,4,i,6,35*,i
COc1cc(-c2nnc(SCC(=O)N(Cc3ccccc3)C(C)(C)C)o2)cc(OC)c1OC,i,7.9*,i,4,i,3,1,i
COC(=O)CNC(=O)Cn1c(=O)n(Cc2ccc(F)cc2)c(=O)c2sccc21,i,i,i,6,i,2,x,x
O=C(NC1CCCC1)C(c1ccccn1)N(Cc1ccccc1F)C(=O)c1csnn1 (centres undefined),i,i,i,-3,i,0,x,x
COc1ccc(N2CC(C)Cn3c2nc2c3c(=O)n(Cc3ccc(F)cc3)c(=O)n2C)c(OC)c1 (centres undefined),i,i,i,5,i,0,18*,i
Cn1ccnc1-c1nc2ccccc2[nH]c1=O,i,7.1*,i,5,i,-2,63*,-55*
CC(C)N(C)C(=O)c1ccc(OC2CCN(CCc3ccccc3)CC2)cc1,i,i,i,5,i,6,x,x
Cc1cc(=O)n2c3ccccc3n(CC(O)CN3CCN(CCO)CC3)c2c1C#N (centres undefined),i,i,i,1,i,6,46*,-34*
Cc1cc(C)c(C(=O)COC(=O)Cn2c(C)csc2=O)cc1C,i,i,i,6,i,9,x,x
COc1ccc(NC(=O)CCOc2ccc(C)cc2)cc1S(=O)(=O)N1CCCCC1,x,x,x,-4,i,9,x,x
CCN(CC)CCCNC(=O)c1cn(C)c2ccc(S(=O)(=O)N(C)C)cc2c1=O,i,6.4*,i,-3,i,-2,55*,-35*
Cc1ccnc2nc(C(=O)Nc3nccs3)nn12,i,i,i,3,i,-2,40*,i
O=[N+]([O-])c1ccc(C[n+]2cc(-c3ccc(Cl)c(Cl)c3)n3c2CCCCC3)cc1,i,i,i,0,i,0,34*,-33*
O=C(NCc1ccc(N2CCCC2=O)cc1)c1cccc(Cl)c1,i,i,i,-1,i,0,x,x
Cc1ccc(NC(=O)COC(=O)c2oc3ccccc3c2C)cc1S(=O)(=O)N1CCOCC1,x,x,x,-5,i,x,x,x
Cc1cccn2c(=O)c3cc(C(=O)N4COCC4(C)C)sc3nc12,i,i,i,-2,i,1,35*,-30*

# Screening data as filed in PubChem.
